# Test results as given in PubChem BioAssay (EPA / NIEHS).
# Results filed as inconclusive are left out. The source made the active and inactive calls. How the source made its calls, unless noted: active means hit-call score of the fitted dose curve at least 0.9, where 1 is the maximum; inactive means score below 0.9.
# Columns and labels:
# [1] = read-out: E-selectin (Homo sapiens) (UniProt P16581); test: BSK_SAg_Eselectin: BioMAP Diversity Plus: SAg Assay for Eselectin Biomarker Activity (AID 2283091); settings: primary human HUVEC with PBMC; actives raise or lower the signal
# In short: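 Co-culture: HUVEC + PBMC. Dose compound; 24 h. ELISA for E-selectin. Bidirectional fit vs DMSO.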
# [2] = read-out: Monokine induced gamma interferon (MIG), CXCL9 (gene 4283); test: BSK_SAg_MIG: BioMAP Diversity Plus: SAg Assay for Monokine induced gamma interferon (MIG) Biomarker Activity (AID 2283092); settings: primary human HUVEC with PBMC; actives raise or lower the signal
# In short: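 ELISA readout of MIG/CXCL9; primary human umbilical vein endothelial cells co-cultured with peripheral blood mononuclear cells; 24 h post-dose; gain/loss fit vs DMSO baseline.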
# [3] = BSK_SAg_PBMCCytotoxicity: PBMC Cytotoxicity Assessment in the BioMAP Diversity Plus: SAg Assay (AID 2283093); settings: primary human HUVEC with PBMC;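 further: PBMC viability measured as Alamar Blue reduction fluorescence at 546/580 nm; fitted both ways against DMSO so a hit may be loss or gain of signal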;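 on AC50: PBMC superantigen activated with SEB plus TSST-1 one hour after compound addition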
# In short: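 Alamar Blue reduction (6 h, ex/em 546/580 nm) read after 90 h culture of PBMC pre-dosed 1 h then stimulated with SEB plus TSST-1, 20 ng/mL each. Gain or loss of signal fitted relative to DMSO.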
# [4] = read-out: Interleukin-8 (IL8), CXCL8 (gene 3576); test: BSK_SAg_IL8: BioMAP Diversity Plus: SAg Assay for Interleukin-8 (IL8) Biomarker Activity (AID 2283094); settings: primary human HUVEC with PBMC; actives raise or lower the signal
# In short: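 Primary human endothelial cells with PBMC, exposed 24 h; IL-8 determined by ELISA, analysed bidirectionally relative to DMSO.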
# [5] = BSK_SAg_Proliferation: Cell Proliferation Assessment in the BioMAP Diversity Plus: SAg Assay (AID 2283095); settings: primary human HUVEC with PBMC;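 further: relative cell number as total protein by SRB absorbance in sub-confluent culture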
# In short: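 A human primary co-culture of umbilical vein endothelium and blood mononuclear cells receives compound; relative cell number is quantified at 96 h by SRB staining and 560 nm absorbance, with DMSO-referenced bidirectional curve fitting.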
# [6] = BSK_SAg_SRB: Viability Assessment in the BioMAP Diversity Plus: SAg Assay (AID 2283096); settings: primary human HUVEC with PBMC;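 further: cells read one day after compound addition; hits may be either gain or loss of signal compared with DMSO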
# In short: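 SRB absorbance at 560 nm served as the viability read-out. Cells (HUVEC plus peripheral blood mononuclear cells) were TCA-fixed and stained 24 h post-dosing; activity fitted in both directions against DMSO controls.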
# [7] = target: human CYP2A6, CYP2A6 (gene 1548) (UniProt P11509); test: NVS_ADME_hCYP2A6: NovaScreen (NVS) CYP450-related Enzyme Activity (ADME) Assay for human CYP2A6 (AID 2283099; active means hit-call score of the fitted dose curve at least 0.9, where 1 is the maximum)
# In short: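 Fluorescent substrate turnover by recombinant CYP2A6 (insect cell source), 0.5 h read. Screen: 10 uM, duplicate; threshold hits (e.g. 30% inhibition) → singleton concentration-response, top 20 uM. Positive and negative controls on every plate.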
# [8] = target: human CYP2C9, CYP2C9 (gene 1559) (UniProt P11712); test: NVS_ADME_hCYP2C9: NovaScreen (NVS) CYP450-related Enzyme Activity (ADME) Assay for human CYP2C9 (AID 2283108; active means hit-call score of the fitted dose curve at least 0.9, where 1 is the maximum)
# In short: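 Fluorescence readout of CYP2C9 activity (SF9-expressed human enzyme) at 0.75 h. The primary screen used 10 uM in duplicate, with concentration-response follow-up for actives; acetonitrile was the negative control.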
# [9] = target: Cytochrome P450 3A4 (Homo sapiens) (UniProt P08684); test: NVS_ADME_hCYP3A4: NovaScreen (NVS) CYP450-related Enzyme Activity (ADME) Assay for human CYP3A4 (AID 2283110; active means hit-call score of the fitted dose curve at least 0.9, where 1 is the maximum)
# In short: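 Compounds screened in duplicate at 10 uM, with follow-up concentration-response for actives, against insect-cell-expressed recombinant enzyme. Activity read by fluorescence 0.33 h after dosing; loss of signal versus acetonitrile control indicates inhibition.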
# [10] = target: Cytochrome P450 2C19 (Homo sapiens) (UniProt P33261); test: NVS_ADME_hCYP2C19: NovaScreen (NVS) CYP450-related Enzyme Activity (ADME) Assay for human CYP2C19 (AID 2283113; active means hit-call score of the fitted dose curve at least 0.9, where 1 is the maximum;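 on AC50: potency for inhibition seen as loss of fluorescent signal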)
# In short: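 Fluorescence intensity was measured 1 hour after chemicals were added to insect-cell-derived recombinant CYP2C19 with fluorogenic substrate. Decreased signal versus acetonitrile control was taken as reduced enzyme activity; initial testing used 10 uM in duplicate.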
# [11] = target: human CYP19A1, CYP19A1 (gene 1588) (UniProt P11511); test: NVS_ADME_hCYP19A1: NovaScreen (NVS) CYP450-related Enzyme Activity (ADME) Assay for human CYP19A1 (AID 2283098; active means hit-call score of the fitted dose curve at least 0.9, where 1 is the maximum)
# In short: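 Primary testing was in duplicate at a single 10 uM concentration, with actives followed up in concentration-response series. Fluorescence read-out of recombinant enzyme activity at 0.5 h, cell-free. Acetonitrile was the negative-control baseline.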
# [12] = target: human CYP1A1, CYP1A1 (gene 1543) (UniProt P04798); test: NVS_ADME_hCYP1A1: NovaScreen (NVS) CYP450-related Enzyme Activity (ADME) Assay for human CYP1A1 (AID 2283100; active means hit-call score of the fitted dose curve at least 0.9, where 1 is the maximum)
# In short: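 Recombinant hCYP1A1 + fluorogenic substrate, cell-free; 1 h; fluorescence read. Single-point 10 uM (duplicate) → concentration series, max 20 uM. Acetonitrile negative control.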
# [13] = target: human CYP2B6, CYP2B6 (gene 1555) (UniProt P20813); test: NVS_ADME_hCYP2B6: NovaScreen (NVS) CYP450-related Enzyme Activity (ADME) Assay for human CYP2B6 (AID 2283101; active means hit-call score of the fitted dose curve at least 0.9, where 1 is the maximum)
# In short: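 Fluorescence-based enzyme activity of recombinant human CYP2B6, measured 1 h post-dose against acetonitrile vehicle baseline. Screened at a single concentration of 10 uM in duplicate before concentration-response follow-up.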
# [14] = target: human CYP1A2, CYP1A2 (gene 1544) (UniProt P05177); test: NVS_ADME_hCYP1A2: NovaScreen (NVS) CYP450-related Enzyme Activity (ADME) Assay for human CYP1A2 (AID 2283102; active means hit-call score of the fitted dose curve at least 0.9, where 1 is the maximum;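 further: potency for inhibition since loss of fluorescence marks reduced CYP1A2 activity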)
# In short: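 rec. hCYP1A2 (insect cells), cell-free; fluorogenic substrate; 0.5 h; FI read. Baseline = acetonitrile; signal loss = inhibition. 10 uM duplicate primary → conc. series for actives.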
# Sequence of human CYP2C9, CYP2C9 (gene 1559) (P11712 whole entry, looked up): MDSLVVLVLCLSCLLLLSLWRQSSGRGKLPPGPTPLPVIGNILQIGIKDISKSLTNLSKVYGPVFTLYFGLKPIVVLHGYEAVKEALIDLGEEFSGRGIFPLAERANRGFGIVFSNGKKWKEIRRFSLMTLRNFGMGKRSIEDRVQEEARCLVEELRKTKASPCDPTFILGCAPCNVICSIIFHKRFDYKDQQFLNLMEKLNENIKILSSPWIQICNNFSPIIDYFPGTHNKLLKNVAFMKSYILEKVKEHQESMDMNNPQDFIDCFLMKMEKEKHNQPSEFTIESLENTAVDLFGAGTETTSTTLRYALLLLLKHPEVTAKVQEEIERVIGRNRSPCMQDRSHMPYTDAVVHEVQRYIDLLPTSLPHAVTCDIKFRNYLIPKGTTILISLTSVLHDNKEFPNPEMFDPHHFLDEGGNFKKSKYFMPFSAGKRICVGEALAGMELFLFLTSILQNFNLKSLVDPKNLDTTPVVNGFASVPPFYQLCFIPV
# Sequence of Cytochrome P450 3A4 (Homo sapiens) (P08684 whole entry, looked up): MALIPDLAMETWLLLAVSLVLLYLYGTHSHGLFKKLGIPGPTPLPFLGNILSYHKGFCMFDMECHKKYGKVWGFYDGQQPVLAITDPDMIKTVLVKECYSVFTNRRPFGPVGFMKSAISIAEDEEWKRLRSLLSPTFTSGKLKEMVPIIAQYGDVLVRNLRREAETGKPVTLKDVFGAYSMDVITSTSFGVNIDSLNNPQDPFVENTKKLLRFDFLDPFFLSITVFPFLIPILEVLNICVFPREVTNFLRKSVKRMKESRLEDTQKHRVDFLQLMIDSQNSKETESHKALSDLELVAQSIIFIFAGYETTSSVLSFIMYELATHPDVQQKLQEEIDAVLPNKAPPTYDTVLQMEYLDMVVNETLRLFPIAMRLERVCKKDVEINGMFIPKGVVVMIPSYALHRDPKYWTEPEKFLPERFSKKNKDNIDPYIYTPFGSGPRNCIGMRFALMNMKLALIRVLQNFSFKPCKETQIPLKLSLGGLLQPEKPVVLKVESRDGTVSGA
# Sequence of E-selectin (Homo sapiens) (P16581 whole entry, looked up): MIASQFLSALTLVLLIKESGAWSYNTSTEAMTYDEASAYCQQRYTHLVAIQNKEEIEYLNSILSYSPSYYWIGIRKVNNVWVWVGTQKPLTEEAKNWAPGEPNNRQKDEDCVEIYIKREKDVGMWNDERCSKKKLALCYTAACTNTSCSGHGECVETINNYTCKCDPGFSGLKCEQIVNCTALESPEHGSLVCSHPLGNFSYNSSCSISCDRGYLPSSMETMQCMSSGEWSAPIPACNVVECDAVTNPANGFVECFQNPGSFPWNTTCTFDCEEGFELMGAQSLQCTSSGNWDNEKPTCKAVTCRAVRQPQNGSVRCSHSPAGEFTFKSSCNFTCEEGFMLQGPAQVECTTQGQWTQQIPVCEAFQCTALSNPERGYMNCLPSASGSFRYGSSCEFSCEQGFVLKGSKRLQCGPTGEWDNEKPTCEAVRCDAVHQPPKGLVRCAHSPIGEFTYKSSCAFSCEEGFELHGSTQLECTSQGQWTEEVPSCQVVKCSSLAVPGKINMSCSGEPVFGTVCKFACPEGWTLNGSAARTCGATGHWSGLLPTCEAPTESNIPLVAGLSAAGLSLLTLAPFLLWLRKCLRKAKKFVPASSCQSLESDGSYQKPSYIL
# Sequence of human CYP2A6, CYP2A6 (gene 1548) (P11509 whole entry, looked up): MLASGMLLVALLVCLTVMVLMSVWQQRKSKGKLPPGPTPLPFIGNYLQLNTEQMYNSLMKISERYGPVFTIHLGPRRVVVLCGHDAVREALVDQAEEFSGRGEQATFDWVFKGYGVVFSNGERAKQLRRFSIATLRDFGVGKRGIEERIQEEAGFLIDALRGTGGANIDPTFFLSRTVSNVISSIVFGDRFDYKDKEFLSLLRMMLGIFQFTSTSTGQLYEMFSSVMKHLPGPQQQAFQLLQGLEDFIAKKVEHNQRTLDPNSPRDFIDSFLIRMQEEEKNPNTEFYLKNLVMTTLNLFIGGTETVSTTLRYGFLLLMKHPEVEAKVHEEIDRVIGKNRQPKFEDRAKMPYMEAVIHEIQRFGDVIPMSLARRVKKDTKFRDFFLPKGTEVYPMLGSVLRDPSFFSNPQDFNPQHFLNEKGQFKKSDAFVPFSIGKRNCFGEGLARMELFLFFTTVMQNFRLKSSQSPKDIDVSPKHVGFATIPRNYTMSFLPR
# Sequence of human CYP19A1, CYP19A1 (gene 1588) (P11511 whole entry, looked up): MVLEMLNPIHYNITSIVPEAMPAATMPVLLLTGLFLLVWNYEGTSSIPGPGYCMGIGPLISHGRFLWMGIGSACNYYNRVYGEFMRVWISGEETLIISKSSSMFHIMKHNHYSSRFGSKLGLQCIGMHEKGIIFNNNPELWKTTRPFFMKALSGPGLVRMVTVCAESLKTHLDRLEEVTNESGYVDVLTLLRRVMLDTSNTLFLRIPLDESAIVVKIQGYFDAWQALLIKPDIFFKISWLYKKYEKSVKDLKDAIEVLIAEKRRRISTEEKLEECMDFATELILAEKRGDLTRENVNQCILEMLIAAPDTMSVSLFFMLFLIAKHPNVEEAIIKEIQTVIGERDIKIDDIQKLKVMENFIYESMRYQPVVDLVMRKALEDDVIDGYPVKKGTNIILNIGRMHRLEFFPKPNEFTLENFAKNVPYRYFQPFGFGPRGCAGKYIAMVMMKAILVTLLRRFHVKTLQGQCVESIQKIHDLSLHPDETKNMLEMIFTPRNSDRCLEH
# Sequence of human CYP1A2, CYP1A2 (gene 1544) (P05177 whole entry, looked up): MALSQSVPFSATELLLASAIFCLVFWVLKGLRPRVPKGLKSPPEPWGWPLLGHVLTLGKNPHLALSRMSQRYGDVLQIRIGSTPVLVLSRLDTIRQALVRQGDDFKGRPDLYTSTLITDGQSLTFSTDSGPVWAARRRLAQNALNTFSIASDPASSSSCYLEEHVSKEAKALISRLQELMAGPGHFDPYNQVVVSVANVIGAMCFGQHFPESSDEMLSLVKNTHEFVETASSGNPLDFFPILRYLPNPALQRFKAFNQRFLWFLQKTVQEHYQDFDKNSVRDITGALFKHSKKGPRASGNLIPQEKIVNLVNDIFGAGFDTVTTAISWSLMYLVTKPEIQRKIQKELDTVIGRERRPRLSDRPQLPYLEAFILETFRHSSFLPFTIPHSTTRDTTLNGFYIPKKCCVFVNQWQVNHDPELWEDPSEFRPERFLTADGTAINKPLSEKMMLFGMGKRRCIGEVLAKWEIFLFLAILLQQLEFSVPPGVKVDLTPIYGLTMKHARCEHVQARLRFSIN
# Sequence of human CYP2B6, CYP2B6 (gene 1555) (P20813 whole entry, looked up): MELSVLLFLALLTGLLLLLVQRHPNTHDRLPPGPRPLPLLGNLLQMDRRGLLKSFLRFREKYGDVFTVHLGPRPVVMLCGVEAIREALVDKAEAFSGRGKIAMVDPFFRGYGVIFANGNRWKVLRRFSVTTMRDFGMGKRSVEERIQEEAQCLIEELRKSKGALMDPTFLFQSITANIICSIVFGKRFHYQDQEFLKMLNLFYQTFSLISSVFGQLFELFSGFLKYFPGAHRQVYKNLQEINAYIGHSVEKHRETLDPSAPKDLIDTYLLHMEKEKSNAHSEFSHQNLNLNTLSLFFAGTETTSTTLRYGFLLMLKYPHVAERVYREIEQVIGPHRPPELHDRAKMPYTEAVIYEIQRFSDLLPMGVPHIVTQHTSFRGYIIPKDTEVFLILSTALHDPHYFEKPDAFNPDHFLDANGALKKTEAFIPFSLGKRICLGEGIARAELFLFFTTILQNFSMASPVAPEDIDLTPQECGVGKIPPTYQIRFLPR
# Sequence of human CYP1A1, CYP1A1 (gene 1543) (P04798 whole entry, looked up): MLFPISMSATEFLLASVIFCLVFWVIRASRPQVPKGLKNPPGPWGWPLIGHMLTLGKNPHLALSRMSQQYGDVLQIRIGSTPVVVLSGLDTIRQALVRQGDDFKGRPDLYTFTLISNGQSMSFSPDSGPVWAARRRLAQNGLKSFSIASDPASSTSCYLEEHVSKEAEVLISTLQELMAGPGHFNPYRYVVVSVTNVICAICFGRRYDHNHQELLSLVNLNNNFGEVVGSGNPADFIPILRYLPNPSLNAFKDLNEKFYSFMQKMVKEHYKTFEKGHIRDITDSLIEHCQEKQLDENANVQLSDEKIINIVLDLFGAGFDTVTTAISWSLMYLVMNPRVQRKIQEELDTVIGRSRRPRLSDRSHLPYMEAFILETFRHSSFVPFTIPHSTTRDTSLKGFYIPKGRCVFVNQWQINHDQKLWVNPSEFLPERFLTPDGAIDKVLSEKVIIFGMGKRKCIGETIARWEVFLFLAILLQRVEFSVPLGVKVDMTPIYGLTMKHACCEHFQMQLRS
structure (smiles),measurement,setting,value
Oc1ccccc1,outcome,[1],inactive
same,outcome,[2],inactive
same,outcome,[3],inactive
same,outcome,[4],inactive
same,outcome,[5],inactive
same,outcome,[6],inactive
same,outcome,[7],inactive
O=C(O)c1ccccc1C(=O)OCc1ccccc1,outcome,[1],inactive
same,outcome,[2],inactive
same,outcome,[3],inactive
same,outcome,[4],inactive
same,outcome,[5],inactive
Cc1ccc2oc(CN(Cc3ccccc3)C(=O)Nc3c(F)cc(F)cc3F)c(-c3ccc(Cl)cc3)c2c1,outcome,[1],inactive
same,outcome,[2],inactive
same,outcome,[3],inactive
same,outcome,[4],inactive
same,AC50,[5],6.03 µM (active)
same,outcome,[6],inactive
CCCCCc1ccc(N)cc1,outcome,[1],inactive
same,outcome,[2],inactive
same,outcome,[3],inactive
same,outcome,[4],inactive
same,outcome,[5],inactive
CCN(CC)C(=O)c1cc(S(=O)(=O)Cc2ccccc2)c(N2CCC(c3ccccc3)CC2)cc1N(CC)CCN(C)C,AC50,[1],11.4 µM (active)
same,AC50,[2],15.2 µM (active)
same,AC50,[3],6.84 µM (active)
same,AC50,[4],5.2 µM (active)
same,AC50,[5],5.1 µM (active)
same,AC50,[8],12.5 µM (active)
same,AC50,[9],4.11 µM (active)
same,AC50,[10],3.48 µM (active)
CC1=CC(=O)/C(=C(/C)O)C(=O)O1,outcome,[1],inactive
same,outcome,[2],inactive
same,outcome,[3],inactive
same,outcome,[4],inactive
same,outcome,[5],inactive
same,outcome,[6],inactive
same,outcome,[11],inactive
CC[C@H](NC(=O)c1cc(F)ccc1NS(=O)(=O)c1cccc2cccnc12)c1ccccc1,AC50,[1],4 µM (active)
same,outcome,[2],inactive
same,outcome,[3],inactive
same,AC50,[4],8.99 µM (active)
same,AC50,[5],22.5 µM (active)
same,outcome,[6],inactive
same,outcome,[7],inactive
same,outcome,[9],inactive
CN(C)c1ccc(C(=C2C=CC(=[N+](C)C)C=C2)c2ccc(N(C)C)cc2)cc1,AC50,[1],0.223 µM (active)
same,AC50,[2],1.61 µM (active)
same,AC50,[3],5.83 µM (active)
same,AC50,[4],0.148 µM (active)
same,AC50,[5],0.693 µM (active)
same,AC50,[12],2.02 µM (active)
same,AC50,[13],6.7 µM (active)
same,AC50,[14],6.67 µM (active)
same,AC50,[10],3.32 µM (active)
O=c1ccc2ccccc2o1,outcome,[1],inactive
same,outcome,[2],inactive
same,outcome,[3],inactive
same,outcome,[4],inactive
same,outcome,[5],inactive
O=C1O[C@H]([C@@H](O)CO)C(O)=C1O,outcome,[1],inactive
same,outcome,[2],inactive
same,outcome,[3],inactive
same,outcome,[4],inactive
same,outcome,[5],inactive
same,outcome,[6],inactive
c1ccc(C[n+]2cccc3ccccc32)cc1,outcome,[1],inactive
same,outcome,[2],inactive
same,outcome,[3],inactive
same,outcome,[4],inactive
same,outcome,[5],inactive
same,outcome,[6],inactive
same,AC50,[10],4.78 µM (active)
Cc1cn([C@H]2C[C@H](N=[N+]=[N-])[C@@H](CO)O2)c(=O)[nH]c1=O,outcome,[1],inactive
same,outcome,[2],inactive
same,outcome,[3],inactive
same,outcome,[4],inactive
same,outcome,[5],inactive
CCCOC(=O)c1cc(O)c(O)c(O)c1,AC50,[1],14.3 µM (active)
same,outcome,[2],inactive
same,outcome,[3],inactive
same,outcome,[4],inactive
same,AC50,[5],17 µM (active)
same,outcome,[8],inactive
same,outcome,[9],inactive
same,outcome,[10],inactive
CCCCCCCCCC(=O)O,outcome,[1],inactive
same,outcome,[2],inactive
same,outcome,[3],inactive
same,outcome,[4],inactive
same,outcome,[5],inactive
COc1cccc([C@H](O)C2CCN(CCc3ccc(F)cc3)CC2)c1OC,outcome,[1],inactive
same,outcome,[2],inactive
same,outcome,[3],inactive
same,outcome,[4],inactive
same,outcome,[5],inactive
same,outcome,[6],inactive
OCCO,outcome,[1],inactive
same,outcome,[2],inactive
same,outcome,[3],inactive
same,outcome,[4],inactive
same,outcome,[5],inactive
same,outcome,[6],inactive
same,outcome,[11],inactive
O=C=NCCCCCCN=C=O,outcome,[1],inactive
same,outcome,[2],inactive
same,outcome,[3],inactive
same,outcome,[4],inactive
same,AC50,[5],15.8 µM (active)
same,outcome,[6],inactive
CCCCCCCCCCCCO,AC50,[1],31.7 µM (active)
same,AC50,[2],36.3 µM (active)
same,AC50,[3],35.1 µM (active)
same,AC50,[4],19.8 µM (active)
same,AC50,[5],30.1 µM (active)
CCN(Cc1cccc(S(=O)(=O)O)c1)c1ccc(C(=C2C=CC(=[N+](CC)Cc3cccc(S(=O)(=O)O)c3)C=C2)c2ccccc2S(=O)(=O)[O-])cc1,outcome,[1],inactive
same,outcome,[2],inactive
same,AC50,[3],10 µM (active)
same,outcome,[4],inactive
same,AC50,[5],9.61 µM (active)
same,AC50,[8],4.22 µM (active)
